About 79,000 compounds went through this panel and 15% of them were active in at least one assay; those are over-represented in the sample as a whole. Active and inactive are the calls of the source. No stated cut-off is given here; in the data, active means growth inhibition above about 70%; inactive means the rest.
Assays:
[1] = NCI Yeast Anticancer Drug Screen. Data for the rad52 strain (AID 147);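 further: 0% = growth of vehicle-treated control cultures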; conditions: S. cerevisiae rad52 mutant growth inhibition, hits give high values
Method in brief: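 Screen used a yeast mutant impaired in DNA repair. After compound exposure, growth was measured. Values reflect inhibition compared with vehicle-treated cells.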

[2] = NCI Yeast Anticancer Drug Screen. Data for the wt1 strain (AID 149);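 further: 0% = growth of vehicle-treated wt1 cultures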; conditions: S. cerevisiae wt1 strain (SPY 50644) growth inhibition, hits give high values
Method in brief: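 The wt1 strain was treated with compounds, and growth was compared with vehicle-treated cultures to give inhibition.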

[3] = NCI Yeast Anticancer Drug Screen. Data for the rad50EPP+ strain (AID 151);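 further: 0% = growth of vehicle-treated control cultures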; conditions: S. cerevisiae rad50 mutant strain, hits give high values
Method in brief: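 Exposing the rad50EPP+ strain to each compound, growth was compared with vehicle-only cultures to give inhibition.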

[4] = NCI Yeast Anticancer Drug Screen. Data for the mgt1 strain (AID 153); conditions: S. cerevisiae mgt1 mutant growth inhibition, hits give high values
Method in brief: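 Genetically defined yeast (mgt1) treated with compound; inhibition of growth expressed against vehicle-treated controls.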

[5] = NCI Yeast Anticancer Drug Screen. Data for the rad50 strain (AID 155);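 further: 0% = growth of vehicle-only cultures of the same strain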; conditions: S. cerevisiae rad50 strain growth inhibition, hits give high values
Method in brief: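 Cells are treated with compound, grown, and their growth is then scored against vehicle-only cultures of the same repair-deficient yeast strain.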

[6] = NCI Yeast Anticancer Drug Screen. Data for the mec2-1 strain (AID 157); conditions: S. cerevisiae mec2-1 strain, hits give high values
Method in brief: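 Readout is yeast growth inhibition, normalised to vehicle-treated controls, in the mec2-1 strain exposed to compound.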

[7] = NCI Yeast Anticancer Drug Screen. Data for the rad14 strain (AID 159);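 further: 0% = growth of vehicle-treated control cultures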; conditions: S. cerevisiae rad14 strain growth inhibition, hits give high values
Method in brief: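 Readout: yeast growth inhibition, referenced to vehicle-only cultures. Strain bears a defined alteration in DNA damage repair.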

[8] = NCI Yeast Anticancer Drug Screen. Data for the sgs1 mgt1 strain (AID 161);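 further: 0% = growth of cultures given vehicle only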; conditions: S. cerevisiae sgs1 mgt1 strain, hits give high values
Method in brief: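 Percent growth inhibition was derived by comparing compound-exposed mutant yeast with vehicle-exposed cultures. The strain carries alterations in DNA damage repair.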

[9] = NCI Yeast Anticancer Drug Screen. Data for the CLN2oe strain (AID 163);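 further: 0% = growth of vehicle-only control cultures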; conditions: S. cerevisiae CLN2oe strain, hits give high values
Method in brief: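 Values reflect how much compound exposure reduced yeast growth, referenced to vehicle-exposed cells. Assay organism is a strain with a defined genetic change affecting cell-cycle control.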

[10] = NCI Yeast Anticancer Drug Screen. Data for the cln2 rad14 strain (AID 165);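 further: 0% = growth equal to vehicle treated cultures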; conditions: S. cerevisiae cln2 rad14 strain, hits give high values
Method in brief: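 Relative to vehicle controls, growth inhibition of compound-treated cln2 rad14 yeast was recorded.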

[11] = NCI Yeast Anticancer Drug Screen. Data for the bub3 strain (AID 167); conditions: S. cerevisiae bub3 mutant strain, hits give high values
Method in brief: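 Part of a panel of yeast mutants defective in DNA damage repair or cell cycle regulation. Each strain is grown with compound, and inhibition is calculated relative to solvent-treated cultures.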

[12] = NCI Yeast Anticancer Drug Screen. Data for the wt2 strain (AID 169);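 further: 0% = growth of vehicle-treated yeast cultures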; conditions: S. cerevisiae wt2 strain growth inhibition, hits give high values
Method in brief: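 Values express reduction in yeast growth under compound treatment, referenced to vehicle-treated cells.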

[13] = NCI Yeast Anticancer Drug Screen. Data for the sgs1 strain (AID 173);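 further: 0% = growth of vehicle-only control cultures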; conditions: S. cerevisiae sgs1 mutant, hits give high values
Method in brief: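 Treat defined-mutant yeast with compound; measure growth; calculate inhibition relative to vehicle-treated cells.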

[14] = NCI Yeast Anticancer Drug Screen. Data for the mlh1 rad18 strain (AID 175); conditions: S. cerevisiae mlh1 rad18 strain growth inhibition, hits give high values
Method in brief: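 Test agents were incubated with a yeast strain of defined genotype (DNA damage repair defect). Inhibition of growth was derived by comparison with vehicle-exposed cultures.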

[15] = NCI Yeast Anticancer Drug Screen. Data for the rad18 strain (AID 177); conditions: S. cerevisiae rad18 mutant growth inhibition, hits give high values
Method in brief: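 A genetically defined yeast mutant impaired in DNA damage repair was treated with test compounds, then its growth was measured against cultures receiving vehicle alone.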

[16] = at 5.0 µM (retest, dose inferred, filed as 0.5)
[17] = at 50.0 µM (retest, dose inferred, filed as 5.0)

Measured: growth inhibition

COc1ccc(-c2cc(-c3cc(C)cc(Cl)c3O)nc3[nH]c(=S)[nH]c(=S)c23)cc1
inactive: [1]; at 1.2 µM 1% | [1]; at 3.7 µM 4% | [1]; at 11.0 µM 6% | [1]; at 33.0 µM 15% | [2]; at 1.2 µM 0% | [2]; at 3.7 µM -1% | [2]; at 11.0 µM 0% | [2]; at 33.0 µM 1% | [2]; at 100.0 µM 35% | [3]; at 1.2 µM 3% | [3]; at 3.7 µM -5% | [3]; at 11.0 µM -14% | [3]; at 33.0 µM -15% | [3]; at 100.0 µM -15% | [4]; at 1.2 µM -1% | [4]; at 3.7 µM -2% | [4]; at 11.0 µM -3% | [4]; at 33.0 µM 25% | [5]; at 1.2 µM 3% | [5]; at 3.7 µM 5% | [5]; [16] -32% | [5]; at 11.0 µM 6% | [5]; at 33.0 µM 11% | [5]; at 100.0 µM 57% | [6]; at 1.2 µM 0% | [6]; at 3.7 µM 0% | [6]; [16] 2% | [6]; at 11.0 µM -2% | [6]; at 33.0 µM 2% | [6]; [17] 62% | [6]; at 100.0 µM 57% | [7]; at 1.2 µM 1% | [7]; at 3.7 µM 4% | [7]; at 11.0 µM 9% | [7]; at 33.0 µM 17% | [8]; [16] -13% | [8]; [17] 68% | [9]; at 1.2 µM -2% | [9]; at 3.7 µM -2% | [9]; at 11.0 µM -3% | [9]; at 33.0 µM -5% | [10]; [16] 44% | [10]; at 50.0 µM 65.5% | [11]; at 1.2 µM 2% | [11]; at 3.7 µM 4% | [11]; [16] -20% | [11]; at 11.0 µM 0% | [11]; at 33.0 µM 1% | [11]; [17] 63% | [11]; at 100.0 µM 58% | [12]; at 1.2 µM 0% | [12]; at 3.7 µM -4% | [12]; at 11.0 µM -4% | [12]; at 33.0 µM 6% | [13]; at 1.2 µM 1% | [13]; at 3.7 µM -2% | [13]; at 11.0 µM -1% | [13]; at 33.0 µM 16% | [14]; [16] -31% | [15]; at 1.2 µM 0% | [15]; at 3.7 µM -2% | [15]; at 11.0 µM -16% | [15]; at 33.0 µM 8% | [15]; at 100.0 µM 61%
active: [1]; at 100.0 µM 72% | [4]; at 100.0 µM 94% | [5]; [17] 96% | [5]; at 50.0 µM 75.1% | [6]; at 50.0 µM 82.6% | [7]; at 100.0 µM 89% | [8]; at 50.0 µM 84.8% | [9]; at 100.0 µM 87% | [10]; [17] 76% | [11]; at 50.0 µM 70.5% | [12]; at 100.0 µM 87% | [13]; at 100.0 µM 93% | [14]; [17] 86% | [14]; at 50.0 µM 87.1%

Reference: PubChem BioAssay (NCI)
